We go through 16 molecules from PubChem BioAssay AID1211 (NMMLSC, 2008).

Unmarked numbers belong to inactive results. Calls of active or inactive are those of the source. How the calls were made is not given here.

This test deals with Estrogen receptor (Homo sapiens) (UniProt P03372). The test is described as follows: displacement of fluorescent estrogen from ERalpha – cell-based, Cos7 ERalpha-GFP, flow cytometry, primary screen (AID 1211).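 Further: 0% = DMSO vehicle wells and 100% = no E2-Alexa633 signal left.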 Particulars: fluorescent ligand competition, at 10 µM, stronger effect = higher value.
Estrogen receptor (Homo sapiens), sequence (P03372 whole entry, looked up): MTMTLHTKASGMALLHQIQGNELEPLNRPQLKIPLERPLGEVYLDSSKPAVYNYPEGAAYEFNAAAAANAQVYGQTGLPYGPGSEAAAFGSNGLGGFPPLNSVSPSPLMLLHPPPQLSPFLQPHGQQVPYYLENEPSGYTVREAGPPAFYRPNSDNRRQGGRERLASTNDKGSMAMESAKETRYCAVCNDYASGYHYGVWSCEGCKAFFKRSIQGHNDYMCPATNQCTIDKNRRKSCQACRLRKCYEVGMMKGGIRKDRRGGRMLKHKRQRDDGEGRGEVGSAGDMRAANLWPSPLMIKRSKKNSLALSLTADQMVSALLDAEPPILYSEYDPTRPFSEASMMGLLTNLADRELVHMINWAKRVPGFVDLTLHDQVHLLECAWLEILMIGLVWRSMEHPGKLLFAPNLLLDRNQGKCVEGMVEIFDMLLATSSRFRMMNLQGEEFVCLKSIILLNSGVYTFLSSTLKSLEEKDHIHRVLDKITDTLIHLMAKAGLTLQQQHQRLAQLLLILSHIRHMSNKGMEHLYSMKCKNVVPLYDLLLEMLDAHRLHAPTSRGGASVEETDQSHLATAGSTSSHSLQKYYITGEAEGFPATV
In the case of `COc1cc(O)c2c(=O)c3c(OC)c(O)ccc3oc2c1`, the inhibition of ligand binding is 63%.

For the molecule `Cn1cccc1/C=C1\SC(=O)N(c2ccc(O)cc2)C1=O`, the inhibition of ligand binding was 45%. Turning to `O=C(NC1CC1)c1ccc2c(c1)C1C3CCC(C3)C1C(c1ccccc1)N2` (stereo unspecified), the inhibition of ligand binding was 86% (active). The same measure for `CC1(C)C=C(c2ccc(O)cc2)CC(C)(C)N1`: 8%.

As to `CCOc1cc2c(c([N+](=O)[O-])c1)NC(c1ccccc1)C1CC=CC21` (stereo unspecified), the inhibition of ligand binding was 12%. For `COc1cc2c3c(c1)/C(=C1/SC(NC(C)=O)=NC1=O)C(=O)N3C(C)(C)C=C2C`, the inhibition of ligand binding was 29%. As for `CCOC(=O)N1CCc2[nH]c3ccc(C)cc3c2C1`, the inhibition of ligand binding is 6%.

Consider `Cc1nn(-c2ccccc2)c2sc(C#N)c(N)c12`, for which the inhibition of ligand binding is 17%. As to `CC(C)CN(Cc1c(O)ccc2c3c(c(=O)oc12)CCC3)CC(C)C`, the inhibition of ligand binding was 6%. In the case of `COc1cccc(-c2[nH]nc3c2C(c2ccoc2)C(C#N)=C(N)O3)c1` (stereo unspecified) it was 23%. On to `COC(=O)c1ccc2c(c1)C1C=CCC1C(c1cccc([N+](=O)[O-])c1)N2` (stereo unspecified), for which the inhibition of ligand binding is 10%. Take `CC1CCN(Cc2c(O)ccc3c4c(c(=O)oc23)CCC4)CC1`: the inhibition of ligand binding is 0%. The same measure for `CCOC(=O)c1ccc2c(c1)C1C=CCC1C(c1cccc([N+](=O)[O-])c1)N2` (stereo unspecified): 21%. As for `Cc1ccc2c(c1)C1C=CCC1C(C(=O)O)N2` (stereo unspecified), the inhibition of ligand binding was 0%. Consider `CCOc1ccccc1-c1nc(-c2ccc(NC(=O)c3ccc(Br)o3)cc2)no1`, for which the inhibition of ligand binding is 52%. Take `CCNC(=O)c1ccc2c(c1)C1C3CCC(C3)C1C(c1ccccc1)N2` (stereo unspecified): the inhibition of ligand binding is 66% (active).
